# Measurements: PubChem BioAssay AID1159580 (chemical genetic matrix, 2015)
# Several values for one entry are separate records, joined by “and”; a condition that tells them apart may be missing. Equal values may be shown once. Screen size: about 5,500 compounds; about 2,000 (36%) were called active. Another 18% or so got no clear call; they are omitted. Rule as the data show it: active = normalized growth mostly below about 0.91 (no sharp cut-off); inconclusive = no clear call, values can overlap the other calls; inactive = mostly above about 0.92. This is one part of the list. The source holds several records for some structures; these can differ, active in one and inactive in another.
# Assay: chemical genetic growth profiling, strain panel (AID 1159580);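 also: tested at 20 µM; growth read once vehicle control cultures reached saturation at 30 °C; 1 = growth at the plate median or of vehicle wells; lower values mean less growth of the strain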
# Details: growth OD
structure (smiles),measurement,setting,value
Oc1ccc(O)cc1,normalized growth,"S. cerevisiae deletion strains, locus YAL013W, strain DEP1, stronger effect = lower value",0.989 (inactive) and 0.9 (active)
same,normalized growth,"S. cerevisiae deletion strains, locus YAL040C, strain CLN3, stronger effect = lower value",1.1 (inactive)
same,normalized growth,"S. cerevisiae deletion strains, locus YBR021W, strain FUR4, stronger effect = lower value",0.688 (active)
same,normalized growth,"S. cerevisiae deletion strains, locus YBR229C, strain ROT2, stronger effect = lower value",1.02 (inactive)
same,normalized growth,"S. cerevisiae deletion strains, locus YCL029C, strain bik1, stronger effect = lower value",1.04 (inactive)
same,normalized growth,"S. cerevisiae deletion strains, locus YCL061C, strain MRC1 (second series), stronger effect = lower value",0.978 (inactive)
same,normalized growth,"S. cerevisiae deletion strains, locus YDL035C, strain GPR1, stronger effect = lower value",0.9 (inactive)
same,normalized growth,"S. cerevisiae deletion strains, locus YDL074C, strain BRE1, stronger effect = lower value",0.96 (inactive)
same,normalized growth,"S. cerevisiae deletion strains, locus YDL101C, strain DUN1, stronger effect = lower value",1.02 (inactive)
same,normalized growth,"S. cerevisiae deletion strains, locus YDL134C, strain PPH21, stronger effect = lower value",0.987 (inactive)
same,normalized growth,"S. cerevisiae deletion strains, locus YDL185W, strain tfp1, stronger effect = lower value",1.01 (inactive)
same,normalized growth,"S. cerevisiae deletion strains, locus YDL192W, strain arf1, stronger effect = lower value",1.02 (inactive)
same,normalized growth,"S. cerevisiae deletion strains, locus YDR101C, strain arx1, stronger effect = lower value",1.03 (inactive)
same,normalized growth,"S. cerevisiae deletion strains, locus YDR150W, strain NUM1, stronger effect = lower value",1.01 (inactive) and 0.953 (inactive)
same,normalized growth,"S. cerevisiae deletion strains, locus YDR162C, strain NBP2, stronger effect = lower value",0.987 (inactive)
same,normalized growth,"S. cerevisiae deletion strains, locus YDR318W, strain mcm21, stronger effect = lower value",1 (inactive)
same,normalized growth,"S. cerevisiae deletion strains, locus YDR363W, strain ESC2, stronger effect = lower value",0.997 (inactive)
same,normalized growth,"S. cerevisiae deletion strains, locus YDR388W, stronger effect = lower value",0.999 (inactive)
same,normalized growth,"S. cerevisiae deletion strains, locus YDR502C, strain sam2, stronger effect = lower value",1.02 (inactive)
same,normalized growth,"S. cerevisiae deletion strains, locus YEL061C, strain CIN8, stronger effect = lower value",1.02 (inactive)
same,normalized growth,"S. cerevisiae deletion strains, locus YER002W, strain NOP16, stronger effect = lower value",1 (inactive)
same,normalized growth,"S. cerevisiae deletion strains, locus YER110C, stronger effect = lower value",1.04 (inactive)
same,normalized growth,"S. cerevisiae deletion strains, locus YER155C, strain BEM2, stronger effect = lower value",1.02 (inactive)
same,normalized growth,"S. cerevisiae deletion strains, locus YER167W, strain BCK2, stronger effect = lower value",0.926 (inactive)
same,normalized growth,"S. cerevisiae deletion strains, locus YGL078C, strain dbp3, stronger effect = lower value",1.03 (inactive)
same,normalized growth,"S. cerevisiae deletion strains, locus YGL086W, strain mad1, stronger effect = lower value",0.985 (inactive)
same,normalized growth,"S. cerevisiae deletion strains, locus YGL248W, strain PDE1, stronger effect = lower value",0.975 (inactive)
same,normalized growth,"S. cerevisiae deletion strains, locus YGR078C, strain PAC10, stronger effect = lower value",0.858 (inactive) and 1.01 (inactive)
same,normalized growth,"S. cerevisiae deletion strains, locus YGR135W, strain pre9, stronger effect = lower value",0.964 (inactive)
same,normalized growth,"S. cerevisiae deletion strains, locus YGR229C, strain SMI1, stronger effect = lower value",0.637 (active)
same,normalized growth,"S. cerevisiae deletion strains, locus YGR252W, strain gcn5, stronger effect = lower value",0.765 (active)
same,normalized growth,"S. cerevisiae deletion strains, locus YHR030C, strain SLT2, stronger effect = lower value",1 (inactive) and 1.03 (inactive)
same,normalized growth,"S. cerevisiae deletion strains, locus YHR079C, strain IRE1 (second series), stronger effect = lower value",1 (inactive)
same,normalized growth,"S. cerevisiae deletion strains, locus YHR079C, strain IRE1, stronger effect = lower value",1.05 (inactive)
same,normalized growth,"S. cerevisiae deletion strains, locus YHR094C, strain hxt1, stronger effect = lower value",1.01 (inactive)
same,normalized growth,"S. cerevisiae deletion strains, locus YHR129C, strain ARP1, stronger effect = lower value",1.01 (inactive)
same,normalized growth,"S. cerevisiae deletion strains, locus YHR200W, strain rpn10, stronger effect = lower value",1 (inactive)
same,normalized growth,"S. cerevisiae deletion strains, locus YIL066C, strain RNR3, stronger effect = lower value",0.993 (inactive)
same,normalized growth,"S. cerevisiae deletion strains, locus YIL073C, strain SPO22, stronger effect = lower value",0.82 (inactive)
same,normalized growth,"S. cerevisiae deletion strains, locus YIL125W, strain kgd1, stronger effect = lower value",1.03 (inactive)
same,normalized growth,"S. cerevisiae deletion strains, locus YIR030C, strain dcg1, stronger effect = lower value",1.06 (inactive)
same,normalized growth,"S. cerevisiae deletion strains, locus YJL095W, strain BCK1, stronger effect = lower value",0.968 (inactive) and 1.01 (inactive)
same,normalized growth,"S. cerevisiae deletion strains, locus YJL134W, strain LCB3, stronger effect = lower value",1.02 (inactive)
same,normalized growth,"S. cerevisiae deletion strains, locus YJL168C, strain set2, stronger effect = lower value",1.02 (inactive)
same,normalized growth,"S. cerevisiae deletion strains, locus YJL187C, strain SWE1 (second series), stronger effect = lower value",1.01 (inactive)
same,normalized growth,"S. cerevisiae deletion strains, locus YJR043C, strain POL32, stronger effect = lower value",0.86 (inactive)
same,normalized growth,"S. cerevisiae deletion strains, locus YJR066W, strain TOR1, stronger effect = lower value",1.02 (inactive)
same,normalized growth,"S. cerevisiae deletion strains, locus YJR075W, strain HOC1, stronger effect = lower value",0.951 (inactive)
same,normalized growth,"S. cerevisiae deletion strains, locus YKL009W, strain mrt4, stronger effect = lower value",1.03 (inactive)
same,normalized growth,"S. cerevisiae deletion strains, locus YKL068W, stronger effect = lower value",1.01 (inactive)
same,normalized growth,"S. cerevisiae deletion strains, locus YKL085W, strain MDH1 (second series), stronger effect = lower value",1.02 (inactive)
same,normalized growth,"S. cerevisiae deletion strains, locus YKL085W, strain MDH1, stronger effect = lower value",1.02 (inactive)
same,normalized growth,"S. cerevisiae deletion strains, locus YKL190W, strain CNB1, stronger effect = lower value",1 (inactive)
same,normalized growth,"S. cerevisiae deletion strains, locus YKR001C, strain vps1, stronger effect = lower value",0.927 (inactive)
same,normalized growth,"S. cerevisiae deletion strains, locus YLR039C, strain RIC1, stronger effect = lower value",0.904 (inactive)
same,normalized growth,"S. cerevisiae deletion strains, locus YLR058C, strain SHM2, stronger effect = lower value",1.01 (inactive)
same,normalized growth,"S. cerevisiae deletion strains, locus YLR102C, strain apc9, stronger effect = lower value",1.03 (inactive)
same,normalized growth,"S. cerevisiae deletion strains, locus YLR113W, strain HOG1, stronger effect = lower value",1.04 (inactive)
same,normalized growth,"S. cerevisiae deletion strains, locus YLR262C, strain YPT6, stronger effect = lower value",0.843 (inactive)
same,normalized growth,"S. cerevisiae deletion strains, locus YLR268W, strain sec22, stronger effect = lower value",0.98 (inactive)
same,normalized growth,"S. cerevisiae deletion strains, locus YLR330W, strain CHS5, stronger effect = lower value",1.01 (inactive)
same,normalized growth,"S. cerevisiae deletion strains, locus YLR342W, strain FKS1 (second series), stronger effect = lower value",0.801 (inactive)
same,normalized growth,"S. cerevisiae deletion strains, locus YLR371W, strain rom2, stronger effect = lower value",1.03 (inactive)
same,normalized growth,"S. cerevisiae deletion strains, locus YLR418C, strain cdc73, stronger effect = lower value",0.845 (inactive)
same,normalized growth,"S. cerevisiae deletion strains, locus YML016C, strain PPZ1, stronger effect = lower value",1.01 (inactive)
same,normalized growth,"S. cerevisiae deletion strains, locus YML032C, strain rad52, stronger effect = lower value",0.937 (inactive)
same,normalized growth,"S. cerevisiae deletion strains, locus YML124C, strain tub3, stronger effect = lower value",1.03 (inactive)
same,normalized growth,"S. cerevisiae deletion strains, locus YMR078C, strain ctf18, stronger effect = lower value",1.04 (inactive)
same,normalized growth,"S. cerevisiae deletion strains, locus YMR223W, strain ubp8, stronger effect = lower value",0.996 (inactive)
same,normalized growth,"S. cerevisiae deletion strains, locus YMR263W, strain SAP30, stronger effect = lower value",0.989 (inactive)
same,normalized growth,"S. cerevisiae deletion strains, locus YMR307W, strain GAS1, stronger effect = lower value",0.716 (inactive) and 0.967 (inactive)
same,normalized growth,"S. cerevisiae deletion strains, locus YNL067W, strain RPL9B, stronger effect = lower value",0.933 (inactive)
same,normalized growth,"S. cerevisiae deletion strains, locus YNL128W, strain TEP1, stronger effect = lower value",1.02 (inactive)
same,normalized growth,"S. cerevisiae deletion strains, locus YNL153C, strain GIM3, stronger effect = lower value",0.995 (inactive)
same,normalized growth,"S. cerevisiae deletion strains, locus YNL175C, strain NOP13, stronger effect = lower value",1 (inactive)
same,normalized growth,"S. cerevisiae deletion strains, locus YNL183C, strain NPR1, stronger effect = lower value",1.03 (inactive)
same,normalized growth,"S. cerevisiae deletion strains, locus YNL197C, strain WHI3, stronger effect = lower value",1.01 (inactive)
same,normalized growth,"S. cerevisiae deletion strains, locus YNL224C, strain SQS1, stronger effect = lower value",1.02 (inactive)
same,normalized growth,"S. cerevisiae deletion strains, locus YNL233W, strain BNI4, stronger effect = lower value",0.985 (inactive)
same,normalized growth,"S. cerevisiae deletion strains, locus YNL250W, strain rad50, stronger effect = lower value",1.03 (inactive)
same,normalized growth,"S. cerevisiae deletion strains, locus YNL271C, strain bni1, stronger effect = lower value",1.05 (inactive)
same,normalized growth,"S. cerevisiae deletion strains, locus YNL298W, strain CLA4, stronger effect = lower value",1.04 (inactive)
same,normalized growth,"S. cerevisiae deletion strains, locus YNL307C, strain MCK1, stronger effect = lower value",0.794 (active)
same,normalized growth,"S. cerevisiae deletion strains, locus YNL322C, strain KRE1, stronger effect = lower value",1.02 (inactive)
same,normalized growth,"S. cerevisiae deletion strains, locus YNR052C, strain pop2, stronger effect = lower value",1.04 (inactive)
same,normalized growth,"S. cerevisiae deletion strains, locus YOL006C, strain TOP1, stronger effect = lower value",0.636 (inactive)
same,normalized growth,"S. cerevisiae deletion strains, locus YOL012C, strain htz1",0.667 (inactive)
same,normalized growth,"S. cerevisiae deletion strains, locus YOL147C, strain pex11, stronger effect = lower value",1.03 (inactive)
same,normalized growth,"S. cerevisiae deletion strains, locus YOR061W, strain CKA2, stronger effect = lower value",1.01 (inactive)
same,normalized growth,"S. cerevisiae deletion strains, locus YOR069W, strain VPS5, stronger effect = lower value",1.01 (inactive)
same,normalized growth,"S. cerevisiae deletion strains, locus YOR083W, strain WHI5 (second series), stronger effect = lower value",0.893 (inactive)
same,normalized growth,"S. cerevisiae deletion strains, locus YOR136W, strain idh2, stronger effect = lower value",1.03 (inactive)
same,normalized growth,"S. cerevisiae deletion strains, locus YOR144C, strain elg1, stronger effect = lower value",1.02 (inactive)
same,normalized growth,"S. cerevisiae deletion strains, locus YOR184W, strain ser1, stronger effect = lower value",0.979 (inactive)
same,normalized growth,"S. cerevisiae deletion strains, locus YOR231W, strain MKK1, stronger effect = lower value",1.06 (inactive)
same,normalized growth,"S. cerevisiae deletion strains, locus YOR316C, strain cot1, stronger effect = lower value",1.03 (inactive)
same,normalized growth,"S. cerevisiae deletion strains, locus YPL055C, strain LGE1, stronger effect = lower value",0.851 (inactive)
same,normalized growth,"S. cerevisiae deletion strains, locus YPL241C, strain CIN2, stronger effect = lower value",1.01 (inactive) and 1 (inactive)
same,normalized growth,"S. cerevisiae deletion strains, locus YPL256C, strain CLN2, stronger effect = lower value",1.08 (inactive)
same,normalized growth,"S. cerevisiae deletion strains, locus YPR119W, strain clb2, stronger effect = lower value",1.04 (inactive)
same,normalized growth,"S. cerevisiae deletion strains, locus YPR141C, strain kar3, stronger effect = lower value",1.03 (inactive)
same,normalized growth,"S. cerevisiae deletion strains, locus YPR163C, strain tif3, stronger effect = lower value",1 (inactive)
same,normalized growth,"S. cerevisiae deletion strains, locus YPR167C, strain met16, stronger effect = lower value",1.02 (inactive)
same,normalized growth,"S. cerevisiae deletion strains, strain wtn01, stronger effect = lower value",0.999 (inactive)
same,normalized growth,"S. cerevisiae strains, strain wild type, stronger effect = lower value",1.01 (inactive)
